# Compound activity (PubChem BioAssay)
# Compounds with a hit are over-represented: about 0.38% of the library has one in this group of screens.
# Rac1 mut GTP – GTP binding modulators of activated mutant Rac1, primary screen, biochemical, bead-based flow cytometry, multiplex, fluorescent GTP. GST-Rac1 activated beads; actives lie on both sides; 100% means binding = to untreated wells. Ras-related C3 botulinum toxin substrate 1 (Homo sapiens), P63000. percent activity (GTP binding), % at 10 µM. hit rate 0.11% among 190,000;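 active = GTP binding at least 20 percentage points away from the 100% baseline, in either direction, so actives lie on both sides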
# Rac1 wt GTP bind – wildtype Rac1 GTP binding modulators, primary screen, biochemical, GST-Rac1 beads, flow cytometry, multiplex. hit rate 0.27% among 190,000. fluorescent GTP binding; actives lie on both sides; 0 = cold GTP competed, 100 = untreated. Ras-related C3 botulinum toxin substrate 1 (Homo sapiens), P63000. GTP binding activity (% of control), % at 10 µM. AID 757, 2007;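 active = GTP binding activity at least 20 points away from the 100% control level, either lower or higher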
# Rab7 wt modul – modulators of GTP binding to Rab7, primary screen, biochemical, wildtype, multiplex bead flow cytometry; hit rate 0.055% among 190,000; GST-Rab7 beads, fluorescent GTP binding; actives lie on both sides; untreated = 100%, excess cold GTP = 0%; Rab7 GTPase wild type (dog), Bodipy-FL-GTP binding; GTP binding activity (percent of control), % at 10 µM;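 active = fluorescent GTP binding to Rab7 beads changed by at least 20 points from the 100% baseline, either direction, mostly lower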;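 also: median green fluorescence of bound Bodipy-FL-GTP per Rab7 bead population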
# HRas wt GTP bind – modulators of GTP binding to HRas wildtype, primary screen, biochemical, bead-based flow cytometry, multiplex; GTPase HRas (Homo sapiens), P01112; GST-Ras wt beads, Bodipy-FL-GTP binding; actives lie on both sides; GTP binding activity, % at 10 µM; hit rate 0.14% among 190,000;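 active = GTP binding activity at least 20% away from the 100% baseline, either lowered as inhibitor or raised as activator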;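 also: 0% = unlabeled GTP competition control and 100% = no-compound control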
# Target sequence (P01112 whole entry, looked up): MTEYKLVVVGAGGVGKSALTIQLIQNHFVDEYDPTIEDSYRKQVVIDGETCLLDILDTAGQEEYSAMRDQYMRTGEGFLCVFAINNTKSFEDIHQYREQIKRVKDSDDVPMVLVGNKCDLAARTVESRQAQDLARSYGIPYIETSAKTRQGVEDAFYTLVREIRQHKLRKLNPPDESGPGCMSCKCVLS
# Cdc42 wt GTP – modulators of GTP binding to wildtype Cdc42, primary screen, biochemical, multiplex bead flow cytometry, Bodipy-GTP. GST-Cdc42 beads; actives lie on both sides. percent activity (GTP binding), % at 10 µM. hit rate 0.2% among 190,000. AID 761, 2007;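 active = percent activity GTP binding at least 20 points away from the 100% baseline, either down as inhibitor or up as activator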;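 also: median bead fluorescence of bound Bodipy-FL-GTP at 100 nM; 0% = excess unlabeled GTP control and 100% = no compound control; below 100% means less GTP binding so inhibitor and above means activator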
# Target sequence (P60953 whole entry, looked up): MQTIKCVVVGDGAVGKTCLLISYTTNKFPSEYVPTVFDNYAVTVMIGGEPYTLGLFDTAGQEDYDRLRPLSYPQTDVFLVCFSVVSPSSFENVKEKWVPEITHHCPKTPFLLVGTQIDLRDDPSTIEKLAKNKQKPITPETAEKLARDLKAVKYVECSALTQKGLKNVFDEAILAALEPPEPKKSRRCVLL
# Rab2A wt mod – modulators of GTP binding to Rab2A wildtype, primary screen, biochemical, dog, bead-based flow cytometry, multiplex | Ras-related protein Rab-2A (Canis lupus familiaris), P61105 | GST-Rab2 wt beads, Bodipy-GTP binding | GTP binding activity, % at 10 µM | hit rate 0.19% among 190,000 | AID 760, 2007;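 active = GTP binding activity at least 20 points away from 100%, either lowered or raised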;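 also: 0% = beads with excess unlabeled GTP and 100% = no-compound control corrected for plate trend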
# The depositor's hits bear a star; [ ] = dose if it differs, or a comment.
SMILES,Rac1 mut GTP,Rac1 wt GTP bind,Rab7 wt modul,HRas wt GTP bind,Cdc42 wt GTP,Rab2A wt mod
O=C(O)c1cccnc1SCc1ccccc1Cl,121.0*[activator],131.0*[activator],115.0,116.0,122.0*[activator],118.0
Cn1nnnc1SCc1ccc(C(=O)Nc2nccs2)cc1,83.0,71.0*,82.0,73.0*,75.0*,72.0*
O=c1[nH]c(N/N=C/c2ccc(O)cc2)nc2ccccc12,89.0,77.0*,91.0,76.0*,83.0,77.0*
COc1ccc(OC)c(S(=O)(=O)Nc2ccc(O)c(Sc3ncn[nH]3)c2)c1,36.0*,31.0*,21.0*,39.0*,36.0*,35.0*
O=C(/C=C/c1ccccc1)NC(NC(=S)Nc1cccc(O)c1)C(Cl)(Cl)Cl (centres undefined),96.0,100.0,98.0,98.0,101.0,95.0
COc1cc(C(=O)Nc2cccc3ncccc23)cc(OC)c1OC,96.0,103.0,102.0,99.0,100.0,102.0
COc1cccc(C(=O)NC(=S)Nn2cnnc2)c1OC,93.0,97.0,102.0,96.0,94.0,96.0
OCCNc1ncnc2c1sc1nc(N3CCOCC3)c3c(c12)CCC3,94.0,94.0,91.0,91.0,91.0,86.0
Cc1cc(Cl)ccc1OCCCC(=O)OCC(N)=O,98.0,103.0,98.0,98.0,99.0,99.0
CCOC(=O)C(C(=O)OCC)c1cc(Br)c2noc3c2c1C(=O)c1ccccc1-3,89.0,94.0,102.0,96.0,103.0,99.0
CCN(CC)S(=O)(=O)c1cccc(NC(=O)c2ccc(C#N)cc2)c1,96.0,98.0,96.0,96.0,96.0,95.0
O=C(CN1C(=O)C2C3c4ccccc4C(c4ccccc43)C2C1=O)Nc1cccc(C(=O)O)c1 (centres undefined),155.0*[activator],130.0*[activator],145.0*[activator],124.0*[activator],125.0*[activator],127.0*[activator]
COc1cc(NC(=O)COC(=O)Cc2ccc(-c3ccccc3)cc2)cc(OC)c1,100.0,98.0,94.0,99.0,96.0,97.0
O=c1c2ccccc2nc2c3ccccc3c(Cl)nn12,85.0,69.0*,86.0,81.0,80.0,78.0*
Nc1[nH]n2c(=O)c3c(nc2c1N=Nc1ccccc1)CCCC3,85.0,85.0,94.0,73.0*,72.0*,71.0*
COc1ccc(S(=O)(=O)NCC2CCCN(CC(C)(C)C)C2)cc1 (centres undefined),98.0,99.0,102.0,97.0,98.0,101.0
CCSc1nc2nc(C)cc(C)n2n1,98.0,100.0,98.0,99.0,97.0,99.0
N#C/C(=C\c1ccco1)c1nc2ccccc2s1,99.0,100.0,96.0,100.0,98.0,99.0
O=C(/C=C/c1ccccc1)NC(NC(=S)Nc1ccc(C(=O)O)cc1)C(Cl)(Cl)Cl (centres undefined),91.0,88.0,88.0,87.0,96.0,79.0*
O=C(CCC1CCCCC1)NNC(=O)NC12CC3CC(CC(C3)C1)C2,98.0,101.0,101.0,102.0,105.0,101.0
CC(C)(C)C(=O)OCC1OC(n2cnc(C(N)=O)n2)C(O)C1O (centres undefined),103.0,120.0*[activator],104.0,110.0,119.0,114.0
Cc1ccc(/C=N/NC(=O)C2CCN(Cc3ccc(F)cc3Cl)CC2)o1,101.0,102.0,78.0*,99.0,104.0,100.0
NC(=O)[C@@H]1CCOc2c(I)cc([N+](=O)[O-])cc2C(=O)N[C@@H](CO)C(=O)NCC(=O)N1,96.0,103.0,101.0,100.0,98.0,100.0
COc1ccc(Nc2nc(-c3c(C)nc4ncccn34)cs2)cc1,83.0,65.0*,84.0,77.0*,76.0*,76.0*
O=C1C2C3C=CC(C2C(=O)N1C1CCCCC1)C1C2C(=O)N(C4CCCCC4)C(=O)C2C31 (centres undefined),100.0,105.0,98.0,99.0,100.0,98.0
SMILES,Rac1 mut GTP,Rac1 wt GTP bind,Rab7 wt modul,HRas wt GTP bind,Cdc42 wt GTP,Rab2A wt mod
COc1ccc(S(=O)(=O)Cc2ccc(C(=O)N3CCN(c4ccc(Cl)cc4)CC3)o2)cc1,101.0,108.0,102.0,104.0,102.0,105.0
Cc1cc(C)nc(Nc2nc(=O)c3ccccc3s2)n1,114.0,165.0*[activator],104.0,110.0,135.0*[activator],117.0
O=C(CSc1ncccn1)NCc1cccs1,95.0,97.0,95.0,93.0,94.0,93.0
O=C(COc1ccccc1-c1ccccc1)N/N=C/c1ccncc1,55.0*,55.0*,58.0*,59.0*,60.0*,61.0*
O=c1c2ccccc2nc2c3ccccc3cnn12,83.0,65.0*,83.0,77.0*,78.0*,77.0*
Cn1nc([N+](=O)[O-])c(C(C#N)c2ccccn2)c(Cl)c1=O (centres undefined),61.0*,84.0,93.0,82.0,79.0*,80.0
CCOCCCn1c(=S)[nH]c2cc(C(=O)NCCCN(CC)CC)ccc2c1=O,98.0,99.0,103.0,99.0,93.0,98.0
S=C(NCCc1ccccc1)NC1CC1,104.0,123.0*[activator],99.0,104.0,117.0,105.0
O=[N+]([O-])c1ccc(NCCCNS(=O)(=O)c2ccccc2)cc1,95.0,102.0,94.0,97.0,95.0,96.0
O=C(c1ccc2c(=O)n(-c3ccccc3)c(=O)[nH]c2c1)N1CCN(c2ccc(F)cc2)CC1,101.0,110.0,107.0,105.0,106.0,105.0
Cc1ccc(S(=O)(=O)c2cc3c(=O)n4ccccc4nc3n(Cc3ccco3)c2=N)cc1C,103.0,109.0,103.0,107.0,108.0,103.0
CNC(=O)C(C)NS(=O)(=O)c1ccc(F)cc1 (centres undefined),36.0*,34.0*,27.0*,40.0*,37.0*,36.0*
Cc1ccc(NC(=O)/C(=C/c2cccc(Br)c2)NC(=O)c2ccco2)cc1,98.0,102.0,100.0,98.0,100.0,96.0
CCOc1ccccc1NC(=O)CSc1ccc2nnc(-c3cccnc3)n2n1,76.0*,58.0*,83.0,69.0*,65.0*,64.0*
CC(=O)N1CCCN(Cc2cn(-c3cc(C)ccc3C)nc2-c2ccccc2)CC1,96.0,102.0,100.0,100.0,97.0,100.0
COc1cc2c(cc1OC)CN(c1nc(-c3cccnc3)nc3ccccc13)CC2,93.0,88.0,102.0,96.0,91.0,96.0
COc1ccc(-c2cc(C(F)(F)F)c3c(n2)sc2c(O)cc(=O)[nH]c23)c(OC)c1,89.0,80.0,93.0,80.0,89.0,78.0*
O=C(O)CSc1ncccc1C(=O)O,101.0,103.0,98.0,102.0,104.0,99.0
Clc1ccc(Cn2ncc3c(N4CCCC4)ncnc32)cc1,97.0,100.0,97.0,100.0,99.0,100.0
CC(Sc1nnc(NC2CCCCC2)s1)C(=O)Nc1ccc2c(c1)C(=O)c1ccccc1C2=O (centres undefined),88.0,75.0*,84.0,82.0,89.0,77.0*
O=c1[nH]c2ccccc2nc1/C=C/c1ccc(Cl)cc1,98.0,98.0,95.0,94.0,97.0,97.0
